# The list is not random: actives were taken first. Their share in the collection is about 3.2%.
# JMJD2E inh – qHTS Assay for Inhibitors of Human Jumonji Domain Containing 2E (JMJD2E); AID 2147, 2009; 230,000 tested, 1.6% active; JMJD2E catalytic domain, FDH-coupled NADH fluorescence (FDH is formaldehyde dehydrogenase); Potency, µM (top dose mostly 57.1 µM), for the others: at the highest dose activity change, negative = inhibition, usual class: inhibitors; Lysine-specific demethylase 4E (Homo sapiens), B2RXH2; active means well fitted inhibition curve with a large enough effect, not every such curve was filed as active; inconclusive means small, poorly fitted or top-dose-only effect, or another doubt; inactive means no such curve, though single readings can be large or run the other way;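 further: potency means the concentration at half of the fitted maximal effect; 0% = wells with enzyme and -100% = buffer wells without enzyme; nearly all actives have a fitted effect of over 50% in size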
# Tau fibril ThT – qHTS for Inhibitors of Tau Fibril Formation, Thioflavin T Binding; AID 1460, 2008; 270,000 tested, 2.1% active; Potency, µM (titrated, usually from 57.4 µM), without a hit: top-dose activity, negative = inhibition, hits mostly inhibitors; Microtubule-associated protein tau (Homo sapiens), P10636; recombinant tau K18 P301L, heparin-induced fibrillization, ThT fluorescence; further: potency means the concentration at half of the fitted maximal effect; on the % scale 0 is the no-effect control and ±100 the full control effect; nearly all actives have a fitted effect of over 55% in size
#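 Aggregation was driven by heparin (20 uM final) acting on recombinant tau […] bearing P301L in 100 mM sodium acetate pH 7; fibrils were detected with Thioflavin T.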
# CBFb-RUNX1 inh – qHTS Assay for Compounds Blocking the Interaction Between CBF-beta and RUNX1 for the Treatment of Acute Myeloid Leukemia | AlphaScreen CBFb-His/RUNX1-biotin binding, biochemical | AID 1477, 2009 | Potency, µM (top dose mostly 59.8 µM), for inactives: top-dose activity, negative = inhibition, actives largely listed as inhibitors | 230,000 tested, under 10 active | Runt-related transcription factor 1 (Homo sapiens) + Core-binding factor subunit beta …; further: % of control where 0% means no effect
# Target sequence (Q01196 whole entry, looked up): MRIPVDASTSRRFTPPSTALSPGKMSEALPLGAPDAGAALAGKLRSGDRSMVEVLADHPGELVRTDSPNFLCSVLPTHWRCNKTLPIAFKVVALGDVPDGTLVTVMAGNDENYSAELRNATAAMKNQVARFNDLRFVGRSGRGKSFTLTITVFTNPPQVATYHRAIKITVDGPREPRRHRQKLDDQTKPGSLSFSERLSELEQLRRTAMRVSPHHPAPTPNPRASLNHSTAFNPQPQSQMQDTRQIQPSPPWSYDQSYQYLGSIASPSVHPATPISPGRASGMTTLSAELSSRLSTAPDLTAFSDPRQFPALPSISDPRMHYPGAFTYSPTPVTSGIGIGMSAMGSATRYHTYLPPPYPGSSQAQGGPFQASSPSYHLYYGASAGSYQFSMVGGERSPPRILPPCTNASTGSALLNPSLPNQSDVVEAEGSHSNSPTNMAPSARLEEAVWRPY
# Target sequence (Q13951 whole entry, looked up): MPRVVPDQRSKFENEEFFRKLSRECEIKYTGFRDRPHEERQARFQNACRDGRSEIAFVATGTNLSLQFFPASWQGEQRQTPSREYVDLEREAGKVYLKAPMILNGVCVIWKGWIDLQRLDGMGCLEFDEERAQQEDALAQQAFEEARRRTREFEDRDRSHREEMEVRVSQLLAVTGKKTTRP
#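 CBF-beta (His) and RUNX1 (biotin), 30 nM each; 20 min preassociation; + compound, 15 min; + beads 50 ng each (Ni, streptavidin), 90 min; RT; AlphaScreen read.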
# Tau fluor counter – Counterscreen qHTS for Inhibitors of Tau Fibril Formation, Fluorescence Polarization; Potency, µM (series often up to 57.7 µM), without a hit: at the top dose activity change, negative = decrease; tau K18 P301L Alexa594 fluorescence, heparin fibrillization; 280,000 tested, 0.93% active; further: potency means the concentration at half of the fitted maximal effect; on the % scale 0 is the no-effect control and ±100 the full control effect; nearly all actives have a fitted effect of over 55% in size
#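 Human tau K18 P301L (15 uM unlabeled, 0.24 uM Alexa 594-labeled) in 100 mM sodium acetate pH 7 with 20 uM heparin, 6 hr at 37 C. ThT 30 uM added, 1 hr ambient; Alexa 594 FP and total fluorescence read at 555/632 nm.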
# Tau FP inhib – qHTS for Inhibitors of Tau Fibril Formation, Fluorescence Polarization; Microtubule-associated protein tau (Homo sapiens), P10636; K18 P301L tau heparin fibrillization, Alexa594 FP, 6 h; 280,000 tested, 0.39% active; Potency, µM (titrated, usually from 57.7 µM), for inactives: top-dose activity, negative = inhibition, most hits filed as inhibitors; AID 1468, 2008; further: potency means the concentration at half of the fitted maximal effect; on the % scale 0 is the no-effect control and ±100 the full control effect; nearly all actives have a fitted effect of over 55% in size
#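 Human K18 P301L fragment (15 uM unlabeled plus 0.24 uM Alexa 594-labeled) in 100 mM sodium acetate pH 7 with compound, aggregation induced by 20 uM heparin for 6 hr at 37 C. ThT (30 uM) added for 1 hr, then Alexa 594 FP read.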
# LMNA splice mod – qHTS Assay for Modulators of Lamin A Splicing | Potency, µM (highest dose often 46.1 µM), without a hit: at the highest dose ratio change, negative = inhibition, hits mostly inhibitors | HeLa LMNA splicing GFP/RFP minigene ratio, 48 h | 200,000 tested, 0.01% active; active means well fitted inhibition curve with a large enough effect in the signal ratio, with a control signal flat, not every such curve was filed as active; inconclusive means small, poorly fitted or top-dose-only effect, or effect the other way, or a change in a side signal; the % refers to the signal ratio; further: potency means the concentration at half of the fitted maximal effect; on the % scale 0 is the no-effect control and ±100 the full control effect
#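 S3 HeLa stable clones carrying a lamin A-EGFP splicing minigene plus DsRed2 were seeded at 600 cells/well in Opti-MEM with 2% FBS, pin-dosed and incubated 48 h at 37°C. Acumen cytometry (488 nm) gave the GFP/RFP total-intensity ratio.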
# Active calls of the source: *; ? = inconclusive; nt = no result shown; [ ] = remark or other dose. Unless noted, the call rests on the fitted dose curve; in most records, active means well fitted curve in the direction sought with a large enough effect; inconclusive means small, poorly fitted or top-dose-only effect, or another doubt; inactive means no such curve, though single readings can be large; an effect the other way counts as inactive or inconclusive.
SMILES,JMJD2E inh,Tau fibril ThT,CBFb-RUNX1 inh,Tau fluor counter,Tau FP inhib,LMNA splice mod
CCC(C(=O)Nc1cc(C)ccc1OC)n1nnc(C(=O)OC)c1C(=O)OC (centres undefined),nt,-11%,nt,-12%,5%,nt
O=C(Nc1cccc(Cl)c1)Nc1nnc(CSCCOc2ccc(Cl)cc2)s1,7%,-2%,12%,?,7.9µM*,?
COc1cc(NC(=O)c2cn(C3CCCC3)c(=O)c3c2c2ccccc2n3C)cc(OC)c1OC,nt,-10%,nt,-27%,5%,nt
COc1ccccc1C(=O)N(Cc1nc(-c2cccc(C)c2)no1)C(C)C,nt,-13%,nt,-11%,1%,nt
CSc1cccc(NC(=O)Cn2ncn3c(cc4ccccc43)c2=O)c1,nt,-16%,nt,20µM*[quencher],-8%,nt
O=C(CCCCCn1c(=O)[nH]c2ccccc2c1=O)NCc1cccc(Cl)c1,nt,11%,nt,-11%,-6%,-3%[46 µM]
Cc1ccc(O)c(-c2ccnc3cc(-c4ccc(Cl)cc4)nn23)c1,nt,5%,nt,?,32µM*,nt
CCN1/C(=C/C=C/c2oc3ccc4ccccc4c3[n+]2CC)Oc2ccc3ccccc3c21,14µM*,1.1µM*,?,2.8µM*[fluorescent],?,?
O=C(Nc1cccc2ncccc12)c1ccc2c(c1)OCCO2,-3%,-10%,1%,-5%,-4%,-3%
O=C(N/N=C/c1ccc(O)c(O)c1O)/C(=C/c1ccc([N+](=O)[O-])cc1)NC(=O)c1ccccc1,10µM*,3.5µM*,nt,?,8.9µM*,1%
CCCNC(=O)N1N=C(c2ccc(N)cc2)c2cc3c(cc2C1C)OCO3 (centres undefined),nt,nt,18%,nt,nt,nt
Cc1ccc(/C=C/C(=O)c2ccc(N3CCOCC3)cc2)s1,-10%,7.1µM*,-4%,?,-1%,2%[9.22 µM]
Cn1nc([N+](=O)[O-])c(C(C#N)c2ccccn2)c(Cl)c1=O (centres undefined),-7%,8.9µM*,22%,13µM*[quencher],?,?
COc1ccccc1CNC(=O)CCC(=O)N1CC2CCCN2c2ccccc21 (centres undefined),nt,6%,nt,2%,8%,?
CC(C)n1c(O)c(/C=C2\C=Nc3ccccc32)sc1=Nc1ccccc1,11%,-6%,-8%,?,-6%,10%
CCOC(=O)c1cc(-c2ccccc2)n(CCC(=O)Nc2cc(C)cc(C)c2)c1C,nt,?,nt,-19%,1%,-3%[46 µM]
Cc1c(Cl)cccc1NS(=O)(=O)c1ccc2[nH]cc(C(=O)NC3CCCC3)c(=O)c2c1,nt,11%,nt,?,14µM*,nt
Cc1ccc(C(=O)O)cc1,nt,nt,6%[21.7 µM],nt,nt,nt
CCC(=O)c1ccc(OCC(O)CN2CCN(C(c3ccccc3)c3ccccc3)CC2)cc1 (centres undefined),-2%,-5%,-7%,-11%,6%,?
COc1cc(OC)c(Nc2nc3ccc(C(=O)c4ccccc4)cc3n3c(C)nnc23)cc1Cl,nt,0%,nt,-7%,5%,nt
COc1cccc(O)c1O,7.9µM*,14µM*,nt,11µM*[quencher],25µM*,?
CCc1ccc(NC(=O)C2CCN(C(=O)N3CC(CC)Oc4ccccc43)CC2)cc1 (centres undefined),nt,?,nt,16µM*[quencher],?,-19%[46 µM]
O=C(Nc1ccc(Cl)cc1Cl)NC1CCCC1,-7%,4%,-4%,2%,8%,nt
CN1CCN(C2=C(Cl)C(=O)N(c3cccc(Cl)c3)C2=O)CC1,-3%,22µM*,5%,?,?,-10%

# Screening data: PubChem BioAssay, National Center for Advancing Translational Sciences (NCATS)
